Test results published in PubChem BioAssay (NCATS).
Results filed as inconclusive are left out. Calls of active or inactive are those of the source. Unless noted, the call rests on the fitted dose curve; in most records, active means well fitted curve in the direction sought with a large enough effect; inconclusive means small, poorly fitted or top-dose-only effect, or another doubt; inactive means no such curve, though single readings can be large; an effect the other way counts as inactive or inconclusive.

Legend:
[1] = Validation of Assay for Modulators of Lamin A Splicing (AID 1459; active means well fitted curve in the direction sought with a large enough effect in the signal ratio; the % refers to the signal ratio;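 further: cells exposed to compound for two days before reading; 0% is about no effect; ratio rise marks activators and ratio drop marks inhibitors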)
Procedure, shortened: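 HeLa S3 lamin A-EGFP/DsRed2 stable clone, 600 cells/well, Opti-MEM 2% FBS; compounds by pin tool; 48 hrs, 37 °C/5% CO2; Acumen 488 nm scan, objects 10-100 um; GFP/RFP intensity ratio.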

[2] = qHTS Assay for Lipid Storage Modulators (AID 1519; calls by dose curve; on activity change, negative = inhibition: on the % scale 0 is the no-effect control and ±100 the full control effect); conditions: Drosophila S3 cells, BODIPY lipid droplet/cell ratio, laser cytometry, cells loaded with oleic acid; for activity change, negative = inhibition: at 57.5 µM (top of the series)
Procedure, shortened: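 Cells seeded at 5,000 per well were treated with compounds over a concentration series and loaded with oleic acid (400 uM, as added). Lipid droplet fluorescence (488 nm excitation, 500-530 nm channel) was read by laser-scanning cytometry and normalized to 20 uM Triacsin C.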

[3] = target: DNA repair nuclease/redox regulator APEX1 (Homo sapiens) (UniProt P27695); assay: qHTS Validation Assay for Inhibitors of the Human Apurinic/apyrimidinic Endonuclease 1 (APE1) (AID 1705; further: potency means the concentration at half of the fitted maximal effect;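 on activity change, negative = inhibition: TAMRA fluorescence gain over two minutes as APE1 cuts a quenched THF abasic duplex; on the % scale 0 is the no-effect control and ±100 the full control effect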)
Procedure, shortened: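 qHTS, 1536-well. APE1 + cpd 15 min RT → 50 nM TAMRA/BHQ-2 THF-abasic dsDNA substrate → kinetic fluorescence, 3 reads/60 s; delta(read3−read1) = reaction progress. No-enzyme buffer = negative control.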

[4] = Counterscreen for APE1 Inhibitors: Fluorescent Dye Displacement Validation Assay (AID 1707);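 further: plate controls were ThO with dsDNA and no compound for no effect and ThO without dsDNA for full effect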
Procedure, shortened: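 Reaction mixture of 250 nM Thiazole Orange and 50 nM double-stranded abasic-site DNA was dispensed, compounds were pin-transferred, and fluorescence was read at endpoint (480 nm ex, 540 nm em). Reduced fluorescence indicated dye displacement by DNA binding.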

[5] = target: Endonuclease 4 (Escherichia coli (strain K12)) (UniProt P0A6C1); assay: Counterscreen for APE1 Inhibitors: qHTS Validation Assay for Inhibitors of Endonuclease IV (AID 1708); further: on the % scale 0 is the no-effect control and ±100 the full control effect
Procedure, shortened: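 Read-out: fluorescence rise (ex 525/em 598 nm) from incision of a TAMRA/BHQ-2 double-stranded THF abasic-site substrate (50 nM), measured kinetically; third-minus-first read difference gave reaction progress. Enzyme 2 nM.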

[6] = qHTS for differential inhibitors of proliferation of Plasmodium falciparum line GB4 (AID 1816); conditions: Potency: Plasmodium falciparum GB4 proliferation inhibition;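 further: parasite growth measured after 72 h incubation; 0% = vehicle DMSO and -100% = reference inhibitor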
[7] = target: Alpha-galactosidase A (Homo sapiens) (UniProt P06280); assay: Counterscreen for Glucocerebrosidase Inhibitors: qHTS Assay for Human alpha-Galactosidase at pH 4.5 (AID 992); further: 0% is about no effect
Procedure, shortened: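 Steps: enzyme (2 nM final), then compound across 0.7 nM to 77 uM, then 80 uM fluorogenic galactopyranoside substrate; incubate 20 min at room temperature; quench at pH 10; measure fluorescence at 365/440 nm.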

[8] = qHTS for differential inhibitors of proliferation of Plasmodium falciparum line 7G8 (AID 1815);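 further: parasite growth measured after three days of incubation; plate controls were vehicle wells for no effect and reference inhibitor wells for full effect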
[9] = Cell Viability - LYMP2-010 (AID 981);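 further: cells exposed to compound for 24 hours at 37 °C; on the % scale 0 is the no-effect control and ±100 the full control effect; nearly all actives have a fitted effect of over 55% in size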
Procedure, shortened: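 This 24 hr viability screen uses LYMP2-010 lymphoblastoid cells, quantifies ATP via luciferase luminescence, and derives AC50 from Hill fits of qHTS concentration-response data.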

[10] = Cell Viability - LYMP2-012 (AID 982);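 further: cellular ATP by luciferase luminescence where a drop means cytotoxicity; cells exposed to compound for one day before reading; 0% = DMSO only and full loss = 92 µM tetraoctylammonium bromide; nearly all actives have a fitted effect of over 55% in size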
[11] = Cell Viability - LYMP2-014 (AID 983);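 further: cells exposed to compound for 24 h at 37 °C; plate controls were DMSO only for no effect and 92 µM tetraoctylammonium bromide for full effect; nearly all actives have a fitted effect of over 50% in size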
Procedure, shortened: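 Quantitative HTS in lymphoblastoid cells: 24 hr compound exposure, then CellTiter-Glo ATP luminescence. Positive control was tetraoctylammonium bromide, 6.4pM to 92 uM.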

[12] = Cell Viability - LYMP2-016 (AID 984);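 further: cells exposed to compound for 24 hours at 37 °C; on the % scale 0 is the no-effect control and ±100 the full control effect; nearly all actives have a fitted effect of over 55% in size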
Procedure, shortened: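 Cells were seeded at 2500 per well and rested 5 hr before a 24 hr compound exposure at 37 C. Viability was then gauged as cellular ATP by luciferase luminescence, with AC50 values fitted to the Hill equation.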

[13] = Cell Viability - LYMP2-018 (AID 985);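 further: plate controls were DMSO only for no effect and tetraoctylammonium bromide at 92 µM for full effect; nearly all actives have a fitted effect of over 50% in size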
Procedure, shortened: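 In this qHTS viability assay, cells are treated for 24 hr and cellular ATP is quantified by luciferase-based luminescence, with tetraoctylammonium bromide as positive control.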

[14] = Cell Viability - LYMP2-020 (AID 986);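 further: cells exposed to compound for 24 h at 37 °C; plate controls were DMSO only for no effect and tetraoctylammonium bromide at 92 µM for full effect; nearly all actives have a fitted effect of over 55% in size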
Procedure, shortened: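 Cells at 2500 per well receive a 24 hr compound exposure at 37 C. Viability is measured as ATP-dependent luciferase luminescence, with AC50 modeled from qHTS concentration-response curves.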

[15] = Cell Viability - LYMP2-022 (AID 987)
Procedure, shortened: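 In this qHTS cytotoxicity screen, compound titrations were incubated 24 hr at 37 C with human lymphoblastoid cells in complete medium. Luciferase-based ATP luminescence provided the viability signal.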

[16] = Cell Viability - LYMP2-024 (AID 988);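 further: plate controls were DMSO only for no effect and 92 µM tetraoctylammonium bromide for full effect; nearly all actives have a fitted effect of over 60% in size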
Procedure, shortened: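 Cells at 2500 per well received compound for 24 hr after a 5 hr settling period. Viability was scored by CellTiter-Glo luminescence, with AC50 from Hill fits.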

[17] = Cell Viability - LYMP2-026 (AID 989);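 further: cells exposed to compound for 24 h at 37 °C; on the % scale 0 is the no-effect control and ±100 the full control effect; nearly all actives have a fitted effect of over 50% in size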
Procedure, shortened: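 Acute toxicity screen in complete culture medium, with 24 hr compound exposure at 37 C. Viability read as cellular ATP via luciferase reaction, with tetraoctylammonium bromide (6.4pM to 92 uM) as positive control.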

[18] = Cell Viability - LYMP1-002 - Assay at 40 hr (AID 994);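 further: 0% = DMSO only and full inhibition = 92 µM tetraoctylammonium bromide; nearly all actives have a fitted effect of over 60% in size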
Procedure, shortened: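 Concentration-dependent ATP loss after 40 hr treatment at 37 C defined toxicity; AC50 values were obtained by fitting the standard Hill equation.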

[19] = measured here: cell count channel max response
[20] = measured here: lipid channel max response

Chain of DNA repair nuclease/redox regulator APEX1 (Homo sapiens) (P27695 whole entry, looked up): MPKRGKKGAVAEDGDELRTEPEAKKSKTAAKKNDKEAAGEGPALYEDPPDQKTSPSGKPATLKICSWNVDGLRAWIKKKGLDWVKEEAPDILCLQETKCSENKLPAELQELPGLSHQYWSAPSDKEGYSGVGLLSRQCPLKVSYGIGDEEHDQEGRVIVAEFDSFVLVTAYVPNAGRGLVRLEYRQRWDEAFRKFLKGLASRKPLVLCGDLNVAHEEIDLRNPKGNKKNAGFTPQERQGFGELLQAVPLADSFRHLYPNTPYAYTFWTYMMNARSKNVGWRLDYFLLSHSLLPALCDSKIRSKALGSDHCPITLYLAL
Chain of Alpha-galactosidase A (Homo sapiens) (P06280 whole entry, looked up): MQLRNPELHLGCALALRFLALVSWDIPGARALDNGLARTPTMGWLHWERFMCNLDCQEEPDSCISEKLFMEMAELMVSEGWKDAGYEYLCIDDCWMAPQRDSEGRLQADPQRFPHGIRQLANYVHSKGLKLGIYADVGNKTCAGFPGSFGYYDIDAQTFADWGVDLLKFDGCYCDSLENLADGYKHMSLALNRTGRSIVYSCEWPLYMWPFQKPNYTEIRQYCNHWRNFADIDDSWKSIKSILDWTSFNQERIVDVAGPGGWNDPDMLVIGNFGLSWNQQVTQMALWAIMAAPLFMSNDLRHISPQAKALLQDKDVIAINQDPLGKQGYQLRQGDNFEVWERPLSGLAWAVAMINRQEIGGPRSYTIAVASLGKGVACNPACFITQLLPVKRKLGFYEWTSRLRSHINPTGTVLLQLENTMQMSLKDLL

NCC(O)c1cc(O)c(O)cc1F (stereo not given)
inactive: outcome [1] | activity change, negative = inhibition [2] -0.0544% | Potency [4] | Potency [5] | Potency [6]
-39.7%: max response [2, 20]
active: Potency [3] 35.5 µM
-35.5%: max response [2, 19]

CCCN(CCC)C1Cc2cc(OC)c(OC)cc2C1
-31.4%: max response [2, 20]
inactive: outcome [7] | outcome [1] | activity change, negative = inhibition [2] -0.96% | Potency [3] | Potency [4] | Potency [5] | Potency [8]
-27.4%: max response [2, 19]

COc1ccc2c(c1OC)C(=O)OC2C1c2cc3c(cc2CCN1C)OCO3 (stereo not given)
inactive: Potency [9] | Potency [10] | Potency [11] | Potency [12] | Potency [13] | Potency [14] | Potency [15] | Potency [16] | Potency [17] | Potency [18] | outcome [1] | activity change, negative = inhibition [2] 1.56% | Potency [3] | Potency [4] | Potency [5] | Potency [8]
61%: max response [2, 19]
66.1%: max response [2, 20]

C[N+]1(C)CCN(c2ccccc2)CC1
-16.2%: max response [2, 20]
-21.1%: max response [2, 19]
inactive: outcome [7] | outcome [1] | activity change, negative = inhibition [2] 1.07% | Potency [3] | Potency [4] | Potency [5] | Potency [8] | Potency [6]
